The panel holds about 83,000 compounds, 20% with a hit somewhere; the sample as a whole holds those more often.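 Method: cells in 96-well plates; compound added at one concentration; 48 h incubation; percent growth measured; values under 10 scored active.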 Active and inactive are the calls of the source.
Tests used:
Assay in all cases: NCI-60 one-dose screen, 48 h (100 = growth as untreated, 0 = no growth, -100 = all killed)
Conditions in all cases: 10 µM
RPMI-8226 leukemia = tested on: RPMI-8226 leukemia
OVCAR-8 ovarian = tested on: OVCAR-8 ovarian
OVCAR-5 ovarian = tested on: OVCAR-5 ovarian
OVCAR-4 ovarian = tested on: OVCAR-4 ovarian
SK-OV-3 ovarian = tested on: SK-OV-3 ovarian
OVCAR-3 ovarian = tested on: OVCAR-3 ovarian
HS 578T breast = tested on: HS 578T breast
NCI/ADR-RES ovarian = tested on: NCI/ADR-RES ovarian
T-47D breast = tested on: T-47D breast
IGROV1 ovarian = tested on: IGROV1 ovarian

Measured: growth

O=C(NC(=S)Nc1ccccn1)c1ccccc1
inactive: RPMI-8226 leukemia 60.4% | OVCAR-8 ovarian 103% | OVCAR-5 ovarian 89.1% | OVCAR-4 ovarian 62.7% | SK-OV-3 ovarian 107% | OVCAR-3 ovarian 98% | HS 578T breast 88.8% | NCI/ADR-RES ovarian 55.3% | T-47D breast 59.1%

O=S(=O)(c1cc(Cl)ccc1O)c1cc(Cl)ccc1O
inactive: RPMI-8226 leukemia 51.2% | OVCAR-8 ovarian 83.7% | OVCAR-5 ovarian 116% | OVCAR-4 ovarian 85.3% | SK-OV-3 ovarian 78.4% | OVCAR-3 ovarian 78% | HS 578T breast 65.6% | NCI/ADR-RES ovarian 91.9% | T-47D breast 67%

S=C1SCN(CCc2ccccc2)CN1CCc1ccccc1
inactive: RPMI-8226 leukemia 55.8% | OVCAR-8 ovarian 100% | OVCAR-5 ovarian 112% | OVCAR-3 ovarian 116% | HS 578T breast 105% | NCI/ADR-RES ovarian 102% | T-47D breast 70.8%

CCC(=O)Oc1ccc(/C=N/NC(N)=S)nc1
inactive: RPMI-8226 leukemia 50.3% | OVCAR-8 ovarian 23.5% | OVCAR-5 ovarian 108% | OVCAR-4 ovarian 56.2% | SK-OV-3 ovarian 78% | OVCAR-3 ovarian 57.3% | HS 578T breast 117% | NCI/ADR-RES ovarian 25.1% | T-47D breast 35.7%

O=C1C=CC(=O)N1c1ccc(N2C(=O)C=CC2=O)cc1
inactive: RPMI-8226 leukemia 38.6% | OVCAR-8 ovarian 109% | OVCAR-5 ovarian 97.7% | OVCAR-4 ovarian 101% | SK-OV-3 ovarian 97.3% | OVCAR-3 ovarian 103% | HS 578T breast 128% | NCI/ADR-RES ovarian 102% | T-47D breast 95.9%

O=C1C(Cl)=C(Cl)C(Cl)(Cl)C(Cl)C1(Cl)Cl (centres undefined)
inactive: RPMI-8226 leukemia 98.1% | OVCAR-8 ovarian 106% | OVCAR-5 ovarian 102% | SK-OV-3 ovarian 103% | OVCAR-3 ovarian 112% | HS 578T breast 109% | NCI/ADR-RES ovarian 104% | T-47D breast 91.9%

O=C(CNS(=O)(=O)Cc1ccccc1)NNc1ccccc1
inactive: RPMI-8226 leukemia 62.4% | OVCAR-8 ovarian 58.4% | OVCAR-5 ovarian 68.6% | OVCAR-4 ovarian 42.6% | SK-OV-3 ovarian 78.7% | OVCAR-3 ovarian 86.8% | NCI/ADR-RES ovarian 67% | T-47D breast 56.6%

O=C1c2ccccc2CCC1(Br)Br
active: RPMI-8226 leukemia 1.08% | OVCAR-4 ovarian -27.5% | OVCAR-3 ovarian -69.6% | T-47D breast -23.8%
inactive: OVCAR-8 ovarian 38.6% | OVCAR-5 ovarian 25.8% | SK-OV-3 ovarian 95% | HS 578T breast 69.4% | NCI/ADR-RES ovarian 19.3%

CN(C)CCNc1cccc2sc3ccc(O)cc3c(=O)c12
inactive: RPMI-8226 leukemia 73.4% | OVCAR-8 ovarian 36% | OVCAR-5 ovarian 78.8% | OVCAR-4 ovarian 52.8% | SK-OV-3 ovarian 51.1% | OVCAR-3 ovarian 41.8% | HS 578T breast 69.4% | NCI/ADR-RES ovarian 45% | T-47D breast 64.4%

NCc1c(O)ccc2ccccc12
inactive: RPMI-8226 leukemia 101% | OVCAR-8 ovarian 103% | OVCAR-5 ovarian 96.9% | OVCAR-4 ovarian 111% | SK-OV-3 ovarian 96.9% | OVCAR-3 ovarian 99.4% | HS 578T breast 94.5% | NCI/ADR-RES ovarian 103% | T-47D breast 98.3%

COc1cccc(C(c2cc3c(cc2O)OCO3)N2CCOCC2)c1OC (centres undefined)
inactive: RPMI-8226 leukemia 105% | OVCAR-8 ovarian 99.2% | OVCAR-5 ovarian 104% | OVCAR-4 ovarian 99.5% | SK-OV-3 ovarian 101% | OVCAR-3 ovarian 111% | HS 578T breast 95.5% | NCI/ADR-RES ovarian 104% | T-47D breast 97.2%

N#C/C(=C/N1C(=O)/C(=C/c2ccc([N+](=O)[O-])cc2)SC1=S)c1nc2ccccc2s1
inactive: RPMI-8226 leukemia 67.4% | OVCAR-8 ovarian 88.4% | OVCAR-5 ovarian 90.3% | OVCAR-4 ovarian 104% | SK-OV-3 ovarian 82.4% | OVCAR-3 ovarian 82.2% | HS 578T breast 90.4% | NCI/ADR-RES ovarian 92.3% | T-47D breast 53.6%

Cc1c(-c2ccccc2)[nH]c2ccccc12
inactive: RPMI-8226 leukemia 88.3% | OVCAR-8 ovarian 105% | OVCAR-5 ovarian 99% | OVCAR-4 ovarian 96.7% | OVCAR-3 ovarian 105% | HS 578T breast 102% | NCI/ADR-RES ovarian 105% | T-47D breast 92.4%

Nc1nc(N)c2cc(Sc3ccc4ccccc4c3)ccc2n1
inactive: OVCAR-8 ovarian 34.8% | OVCAR-5 ovarian 50.5% | SK-OV-3 ovarian 62.3% | OVCAR-3 ovarian 38.8% | HS 578T breast 61.7% | NCI/ADR-RES ovarian 43.9% | T-47D breast 45.8%
active: RPMI-8226 leukemia -11.9%

CC[C@@]1(OC(=O)CN(C)C)C(=O)OCc2c1cc1n(c2=O)Cc2cc3c(N)cccc3nc2-1
inactive: OVCAR-8 ovarian 14.5% | OVCAR-5 ovarian 15.1% | OVCAR-4 ovarian 10.2% | HS 578T breast 62.5% | T-47D breast 13.3%
active: RPMI-8226 leukemia 2.58% | SK-OV-3 ovarian 2.84% | OVCAR-3 ovarian -34.2% | NCI/ADR-RES ovarian 5.59%

O=c1[nH]cc(/C=N\Nc2ccccc2)c(=O)[nH]1
inactive: RPMI-8226 leukemia 76.5% | OVCAR-8 ovarian 46.7% | OVCAR-5 ovarian 68.4% | OVCAR-4 ovarian 84.4% | SK-OV-3 ovarian 62.2% | OVCAR-3 ovarian 81.2% | HS 578T breast 81.7% | NCI/ADR-RES ovarian 56.4% | T-47D breast 42.4%

COc1ccc(N)c2c1C(=O)c1ccccc1C2=O
inactive: RPMI-8226 leukemia 88.9% | OVCAR-8 ovarian 95.7% | OVCAR-5 ovarian 103% | OVCAR-4 ovarian 109% | SK-OV-3 ovarian 89.4% | OVCAR-3 ovarian 115% | HS 578T breast 107% | NCI/ADR-RES ovarian 110% | T-47D breast 81.9%

ClCCn1c(CCl)nc2ccc(Cl)cc21
active: RPMI-8226 leukemia -22.2% | OVCAR-8 ovarian -33% | OVCAR-5 ovarian -22.9% | OVCAR-4 ovarian -18.9% | IGROV1 ovarian -62.5% | OVCAR-3 ovarian -89.6% | HS 578T breast -10.9% | NCI/ADR-RES ovarian 2.35%

CC1CCC2(C(=O)O)CCC3(C)C(=CCC4C5(C)CC(O)C(O)C(C)(CO)C5C(O)CC43C)C2C1C (centres undefined)
inactive: RPMI-8226 leukemia 128% | OVCAR-5 ovarian 188% | OVCAR-4 ovarian 114% | SK-OV-3 ovarian 103% | OVCAR-3 ovarian 118% | NCI/ADR-RES ovarian 99.4% | T-47D breast 97%

COc1cc(N)ccc1Nc1c2ccccc2nc2ccccc12
inactive: OVCAR-8 ovarian 66.1% | OVCAR-5 ovarian 110% | SK-OV-3 ovarian 93.9% | OVCAR-3 ovarian 80.6% | HS 578T breast 102% | NCI/ADR-RES ovarian 92.7% | T-47D breast 92.3%
active: OVCAR-4 ovarian 5.09%

Cc1cc(Cl)ccc1NC(=O)/C(Cl)=C1/Sc2ccccc2NC1=O
inactive: RPMI-8226 leukemia 69.4% | OVCAR-5 ovarian 93.5% | OVCAR-4 ovarian 89.8% | SK-OV-3 ovarian 103% | OVCAR-3 ovarian 95.4% | HS 578T breast 122% | NCI/ADR-RES ovarian 87.6% | T-47D breast 50.3%

COc1ccc2c(c1)[nH]c1c(/C=C/c3ccccc3)nccc12
inactive: RPMI-8226 leukemia 25.2% | OVCAR-5 ovarian 74.2% | OVCAR-4 ovarian 21.4% | SK-OV-3 ovarian 65.1% | OVCAR-3 ovarian 73.4% | HS 578T breast 70.4% | NCI/ADR-RES ovarian 53.4% | T-47D breast 43.7%

Cc1cc(O)c2c(c1O)C(=O)C13C(=C2O)C(=O)C2C(O)C1C1C(O)C3C(=O)C3=C(O)c4c(O)cc(C)c(O)c4C(=O)C321 (centres undefined)
inactive: OVCAR-4 ovarian 27.8%
active: RPMI-8226 leukemia -4.03% | OVCAR-5 ovarian -50.6% | SK-OV-3 ovarian -13.1% | OVCAR-3 ovarian -39.1% | HS 578T breast -55.2% | NCI/ADR-RES ovarian -17% | T-47D breast -1.74%
